About 19,000 (20%) of roughly 96,000 compounds were called active.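 The calls were made as follows: active = blocking of liver enzyme CYP2C9 beyond about 50% at 5 µM (limit read from the data); inactive = the rest.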 Only a sample is shown.

The results in this text go back to PubChem BioAssay AID777 (Sanford-Burnham Center for Chemical Genomics, 2007).

Sequence of Cytochrome P450 2C9 (Homo sapiens) (P11712 whole entry, looked up): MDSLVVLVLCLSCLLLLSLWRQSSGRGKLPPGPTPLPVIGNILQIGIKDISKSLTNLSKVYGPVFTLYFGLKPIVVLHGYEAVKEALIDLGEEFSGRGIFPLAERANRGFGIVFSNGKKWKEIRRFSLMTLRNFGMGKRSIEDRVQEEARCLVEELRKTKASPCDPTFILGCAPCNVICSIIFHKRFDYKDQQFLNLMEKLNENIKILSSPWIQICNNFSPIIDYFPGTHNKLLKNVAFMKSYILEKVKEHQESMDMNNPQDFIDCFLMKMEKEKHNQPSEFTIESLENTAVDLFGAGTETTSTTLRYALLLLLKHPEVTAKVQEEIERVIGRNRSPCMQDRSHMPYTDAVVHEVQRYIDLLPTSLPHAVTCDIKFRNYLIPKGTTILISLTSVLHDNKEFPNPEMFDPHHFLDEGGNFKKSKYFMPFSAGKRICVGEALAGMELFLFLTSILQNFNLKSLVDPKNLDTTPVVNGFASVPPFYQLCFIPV

The assay has as its target Cytochrome P450 2C9 (Homo sapiens) (UniProt P11712). Description: blockers of cytochrome P450 2C9 activity – biochemical, luminescence, ADME assay, primary screen (AID 777). Particulars: CYP2C9 Supersomes, luciferin-H conversion, at 5 µM, active compounds read high.
Take `c1n[nH]c(NCc2ccc3c(c2)OCO3)n1`: the inhibition is 1% (inactive).

Turning to `COc1ccc(S(=O)(=O)Nc2ccc(F)cc2)c(C)c1C`, the inhibition was 66.9% (active).

Consider `Cc1sc2c(c1C)c(=O)n(-c1ccccc1)c1nncn21`, for which the inhibition was -2.8% (inactive).

On to `CCCn1c(=NC(C)=O)c(C(=O)OCC)cc2c(=O)n3ccccc3nc21`, for which the inhibition was 17.1% (inactive).

`Cc1ccc(-n2ncc3c2ncn2nc(-c4ccco4)nc32)c(C)c1`: the inhibition was 0.2% (inactive).

Turning to `CCCCSc1nc2c(c(=O)n1CC)SC(C)C2` (configuration not stated), the inhibition was 51.2% (active).

As to `CCOC(=O)c1cc2occc2n1CC(=O)NC1CCC(C)CC1` (configuration not stated), the inhibition was 22% (inactive).

Take `Cc1cc(C(F)(F)F)c(C#N)c(SCC(=O)NC2CC2)n1`: the inhibition was 17.2% (inactive).

As for `OC(CN1C2=NCCCN2c2ccccc21)c1ccc(Br)cc1` (configuration not stated), the inhibition is 17.7% (inactive).

As for `CC(C)OCCCNc1nc2c(c(=O)n(Cc3ccccc3F)c(=O)n2C)n1C`, the inhibition was 22.3% (inactive).

Turning to `CCOC(=O)Cc1csc(NC(=O)C(C)(C)C)n1`, the inhibition was 30.2% (inactive).

Turning to `CCCCOc1ccc(C(C)(O)CCN2CCOCC2)cc1` (configuration not stated), the inhibition is -4.9% (inactive).

Consider `CCOc1ccc(OCC)c(NC(=O)C2CCN(S(=O)(=O)c3c(C)noc3C)CC2)c1`, for which the inhibition is 48.4% (inactive).

As for `CCOc1ccc(NC(=O)c2ccccc2NS(C)(=O)=O)cc1`, the inhibition is 54.1% (active).

As for `COC(=O)/C(=C\Nc1ccccc1)NC(=O)c1ccc(Cl)cc1Cl`, the inhibition is 33.9% (inactive).

As for `N#CCCN1CCN(S(=O)(=O)c2ccc(S(=O)(=O)NC3CC3)cc2)CC1`, the inhibition is 9.6% (inactive).

With `Cc1cc(N)n2nc(-c3ccc(C(C)(C)C)cc3)cc2n1`, the inhibition is 38.3% (inactive).

Turning to `CCOC(=O)C1=C(C)NC(C)=C(C(=O)OCC)C1C1=COCCO1`, the inhibition is 77.4% (active).

As for `CN(C)c1ccnc(Oc2ccc(F)cc2)c1C#N`, the inhibition was 40.8% (inactive).

Turning to `O=C(NCCCCc1ccccc1)C1CC(c2ccc([N+](=O)[O-])cc2)=NO1` (configuration not stated), the inhibition is 14.2% (inactive).

`CCCCOc1ccc(Cl)cc1CSc1nncn1N`: the inhibition was 74.2% (active).

As for `O=C(Nc1ccc2sc3ccccc3c(=O)c2c1)c1ccccc1Cl`, the inhibition is -9% (inactive).

Turning to `Cc1ccc(C(=O)Nc2nnc(-c3cccs3)s2)cc1C`, the inhibition was 2% (inactive).

In the case of `CC(C)CC(=O)N/C(N)=N/c1nc2ccccc2s1`, the inhibition is 27.6% (inactive).

As for `O=C(O)CSCc1ccc(C(=O)O)o1`, the inhibition was 13.1% (inactive).

As for `CCOC(=O)N1CCN(CC(=O)c2c(C)[nH]c3ccccc23)CC1`, the inhibition is -60.1% (inactive).

Consider `CN1CCN(CC(=O)Nc2sc3c(c2C#N)CCC(C(C)(C)C)C3)CC1` (configuration not stated), for which the inhibition is 33.8% (inactive).

Regarding `Cc1cc(C)n(-c2nc(SCC(=O)N3CCCC3)c3c4c(sc3n2)CCCC4)n1`, the inhibition was 78.8% (active).

Turning to `O=S(=O)(c1ccc(Sc2nnc3ccccn23)nc1)N1CCOCC1`, the inhibition was -4.9% (inactive).

As for `O=C1CC(c2ccccc2)CC(O)=C1C=NCCN1CCOCC1` (configuration not stated), the inhibition was -8.2% (inactive).

With `Cc1ccc2nc(S(=O)(=O)O)[nH]c2c1`, the inhibition was -11.8% (inactive).

In the case of `Clc1ccc(Cl)c(Oc2ccc(Oc3nc(Cl)ccc3Cl)cc2)n1`, the inhibition is -102% (inactive).

As for `COc1cc(Br)cc(/C=N/c2ncn[nH]2)c1O`, the inhibition was 1% (inactive).

Consider `O=C(CNC(=O)c1ccco1)OCC(=O)c1ccccc1`, for which the inhibition is -2.5% (inactive).

As to `CN(C)Cc1ccccc1C1(O)c2ccccc2CSc2ccccc21` (configuration not stated), the inhibition is 51% (active).

With `Cc1cc(=O)n(C)c(=O)n1CCCNc1ccccc1`, the inhibition is 11.2% (inactive).

Take `O/N=C1\CC2(Cc3nonc31)OCCO2`: the inhibition is 4% (inactive).

Regarding `C=CCn1c(Oc2ccc(C(=O)OC)cc2)nc2c1c(=O)n(C)c(=O)n2C`, the inhibition was 8.4% (inactive).

Consider `COc1ccc2c3c(c(=O)oc2c1OCC(=O)C(C)(C)C)CCCC3`, for which the inhibition is 25.4% (inactive).

On to `COc1ccc(/C(O)=C2/C(=O)C(=O)N(CC3CCCO3)C2c2ccc(OC)c(OC)c2)cc1` (configuration not stated), for which the inhibition is 35.9% (inactive).

As to `Cc1nnsc1S(=O)(=O)Cc1ccccc1Cl`, the inhibition is 3.2% (inactive).

On to `CCN(c1ccccc1)S(=O)(=O)c1ccc(N)cc1`, for which the inhibition is -137% (inactive).

As for `COc1ccc(NC(=O)C2CCCN(S(=O)(=O)c3cccc4cccnc34)C2)cc1OC` (configuration not stated), the inhibition was -15.1% (inactive).

On to `COC(=O)c1cc(Cl)c(NC(=O)c2ccco2)cc1OC`, for which the inhibition is -135% (inactive).

Turning to `COC(=O)c1ccc(S(=O)(=O)N2CCC(c3nc4ccccc4o3)CC2)cc1`, the inhibition is 16.8% (inactive).

With `Nc1nc(SCCOc2ccccc2)n[nH]1`, the inhibition is -8.6% (inactive).

As for `CCCCCCCCOC1OC(CO)C(O)C(O)C1NC(C)=O` (configuration not stated), the inhibition is -2.6% (inactive).

On to `O=C(NCc1ccccn1)c1cnc2sccn2c1=O`, for which the inhibition is -4% (inactive).

With `CCCc1nc2ccccc2c(=O)n1/N=C/c1ccc(O)c(O)c1`, the inhibition is 85.3% (active).

On to `CCCCN(CC)C(=O)CN(C)S(=O)(=O)c1cccc2nsnc12`, for which the inhibition was 16.6% (inactive).

Take `Cc1cc(NC(=O)CSc2nnc(-c3ccc(Cl)s3)o2)no1`: the inhibition was 18.4% (inactive).

As to `Cc1c(NC(=O)CSc2cccc3cccnc23)c(=O)n(-c2ccccc2)n1C`, the inhibition is -25.5% (inactive).

Turning to `COc1ccc(OCC(=O)OCCN(C)C)cc1`, the inhibition was -12.1% (inactive).

`CC(=O)c1c(N2CCOCC2)nc(=S)n(Cc2ccccc2)c1C`: the inhibition was 12.5% (inactive).

As for `CCC(C)N1C(=O)S/C(=C/c2ccc(Sc3nc4ccccc4[nH]3)o2)C1=O` (configuration not stated), the inhibition is 60% (active).

`CO/N=C/c1ccc(N2CCN(C(=O)c3cccc(Cl)c3)CC2)c([N+](=O)[O-])c1`: the inhibition was 14.4% (inactive).

Regarding `COC(=O)c1ccc(NC(=O)CSc2nnc(CNc3ccc(OC)cc3)n2C)cc1`, the inhibition is 34% (inactive).

Consider `Cc1ccc(-c2csc(NC(=O)c3cccs3)n2)cc1`, for which the inhibition was 3.3% (inactive).

`CC(=NC1CCN(Cc2ccccc2)CC1)c1c(O)[nH]c(=O)[nH]c1=O`: the inhibition was -1.3% (inactive).

Regarding `CCN(CC)C(=O)N1CCN(C(=O)c2ccc(C)cn2)CC1`, the inhibition is -1% (inactive).

In the case of `Cc1cc(NC(=O)Cn2nc(C(F)(F)F)c3c2CCCC3)no1`, the inhibition is 14.9% (inactive).

Regarding `Cc1ccccc1OC(=O)Cn1c(C(F)(F)F)nc2ccccc21`, the inhibition was 30.1% (inactive).

Take `CCC(C)c1ccc(O)c(/C=N/O)c1` (configuration not stated): the inhibition was 13.7% (inactive).

For the molecule `Cn1c(NC(=O)c2ccco2)c(-c2ccccc2Cl)c(=O)c2ccccc21`, the inhibition is -3.7% (inactive).

`CCN1CCN(CCCCOc2ccccc2F)CC1`: the inhibition was 15.7% (inactive).

On to `CC1CCc2c(sc(NC(=O)c3ccc(Cn4cc(Br)cn4)o3)c2C(N)=O)C1` (configuration not stated), for which the inhibition is 81.5% (active).

Regarding `Cc1cc(N/C=C\C(=O)c2ccc(Cl)c(Cl)c2)no1`, the inhibition was 7.8% (inactive).

Consider `COc1ccc(CC(NC(C)=O)C(=O)NC2CCN(C(=O)Nc3ccc(C#N)cc3)CC2)cc1OC` (configuration not stated), for which the inhibition is 9.3% (inactive).

Take `Cc1cc(NC(=O)/C=C/C(=O)N(c2ccccc2C)C(C(=O)NC2CCCC2)c2ccc(F)cc2)no1` (configuration not stated): the inhibition was 25.2% (inactive).

Take `COc1ccc(NC(=O)Nc2cccc3cccnc23)cc1`: the inhibition is -39.1% (inactive).

For the molecule `COc1ccccc1C1C2=C(COC2=O)Nc2cc3c(cc21)OCO3` (configuration not stated), the inhibition was 28.2% (inactive).

Consider `CC(C)n1c(SCC(=O)Nc2ccccc2N2CCCCC2)nc2c1c(=O)n(C)c(=O)n2C`, for which the inhibition is 87.2% (active).

For `COc1ccccc1Oc1ccc(S(=O)(=O)Nc2cccnc2)cc1`, the inhibition is 84.9% (active).

Regarding `N#CCSc1nc2ccc(N3CCOCC3)cc2c(=O)n1CCc1ccccc1`, the inhibition is 30.9% (inactive).

`CCCC(=O)C1CCN(Cc2ccccc2)CC1`: the inhibition was -8.7% (inactive).

Take `COc1ccc(NC(=O)Nc2ccc3nsnc3c2)cc1`: the inhibition is 23.7% (inactive).

As for `CCCCCCCC(=O)NC(Nc1ccccc1OC)C(Cl)(Cl)Cl` (configuration not stated), the inhibition was 12.1% (inactive).

As for `Cc1cc(C(=O)Nc2ccccc2N2CCOCC2)c2ccccc2n1`, the inhibition was 58.2% (active).

For the molecule `CCOCCOCCC(C(=O)O)P(=O)(c1ccccc1)c1ccccc1` (configuration not stated), the inhibition is -7.7% (inactive).

Take `Cn1c(-c2ccco2)nc2cc3ccccc3cc21`: the inhibition is 26.1% (inactive).

For `O=C(OC1CCCCC1=O)c1cccc(S(=O)(=O)NCc2ccccc2)c1` (configuration not stated), the inhibition is 43.1% (inactive).

On to `O=C(c1cc(-c2ccc(O)cc2)on1)N1CCCc2ccccc21`, for which the inhibition is 55.3% (active).

As for `O=C(Nc1ccc2c(c1)OCO2)C1CC(c2c(F)cccc2Cl)=NO1` (configuration not stated), the inhibition was -159% (inactive).

In the case of `Cc1ccc(-c2noc(CSc3nnc(-c4ccccc4)n3C)n2)cc1`, the inhibition was 88.3% (active).

Turning to `O=C(CSc1nc2cc3c(cc2c(=O)n1CCC1=CCCCC1)OCO3)NCc1ccco1`, the inhibition is 8.9% (inactive).

On to `Cc1nc2c(-c3ccc(F)cc3)c(C)nn2c(C)c1CCC(=O)N1CCN(c2ccccn2)CC1`, for which the inhibition is 13.1% (inactive).

Consider `COc1ccc(-c2nc(CS(=O)CC(=O)NCc3cccnc3)c(C)o2)cc1OC` (configuration not stated), for which the inhibition is 47.2% (inactive).

For `COc1ccc(CC(=O)c2ccc(O)cc2O)cc1OC`, the inhibition is 53.9% (active).

Regarding `CC(C)CCNc1nc(N2CCCC2)c2c(c1C#N)CCN(C)C2`, the inhibition was 69.7% (active).

Take `COc1ccc(SCc2noc(C(=O)NCC3CCCO3)c2C(=O)O)cc1` (configuration not stated): the inhibition was 20.1% (inactive).

Take `O=C(CN1CCN(C(=O)c2cccc(F)c2)CC1)Nc1ccccc1F`: the inhibition was 27.5% (inactive).

With `CCC(=O)Nc1ccc(S(=O)(=O)NCC2CCCO2)cc1` (configuration not stated), the inhibition is -1.7% (inactive).

In the case of `c1ccc2c(c1)OCC(c1nn3cnnc3s1)O2` (configuration not stated), the inhibition is 7% (inactive).

Regarding `O=C(CC1N=C2c3ccccc3N=C(SCc3ccccc3Cl)N2C1=O)NCc1ccco1` (configuration not stated), the inhibition was 85.2% (active).

Regarding `O=C(Nc1cccc(C(=O)N2CCCC2)c1)c1ccccc1`, the inhibition was 31.3% (inactive).

Take `CC(C)C[C@@H](N)c1nnc(SCC(=O)c2ccc(Cl)cc2)o1`: the inhibition was 49.8% (inactive).

With `Cc1ccc(S(=O)(=O)NCC(=O)OCC(=O)N2CCc3ccccc32)cc1`, the inhibition is -28.2% (inactive).

For `Cc1cccc(C(=O)Nc2ccc(CC(=O)O)cc2)c1`, the inhibition is -10.9% (inactive).

Consider `O=c1c(-c2ccccc2)coc2c(CN3CCOCC3)c(O)ccc12`, for which the inhibition is 7.7% (inactive).

On to `OCCN(Cc1ccccc1)Cc1ccc(Cl)cc1`, for which the inhibition was 87.6% (active).

On to `Cc1cc(N2C(=O)C(=O)/C(=C(/O)c3ccc(Cl)cc3)C2c2cccc(Br)c2)no1` (configuration not stated), for which the inhibition is 61.1% (active).

For the molecule `Cc1ccc(C)c(S(=O)(=O)N2CC(=O)Nc3ccccc32)c1`, the inhibition is 12.1% (inactive).

As a reminder, the inhibition is the drop in the measured response relative to a control, in per cent.
